Among the data in PubChem BioAssay (EPA / NIEHS) are outcome and AC50 values, retold here.

Calls of active or inactive are those of the source. The calls were made as follows: active = hit-call score of the fitted dose curve at least 0.9, where 1 is the maximum; inactive = score below 0.9.

Common to all, as to conditions: mRNA level, 48 h; actives raise or lower the signal
Read-out in assay [1]: CFLAR gene, CFLAR (gene 8837)
Description: LTEA_HepaRG_CFLAR: Life Technologies and Expression Analysis (LTEA) Assay for CFLAR gene using HepaRG (AID 2283455). An outline of the steps:
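Differentiated HepaRG cells in serum-free induction medium were exposed 48 h in duplicate to eight half-log concentrations up to 100 uM in 0.5% DMSO; mRNA measured by TaqMan qRT-PCR, normalized to ACTB, GAPDH, POLR2A; bidirectional fitting versus DMSO.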

Read-out in assay [2]: Forkhead box O1 (FOXO1), FOXO1 (gene 2308)
Description: LTEA_HepaRG_FOXO1: Life Technologies and Expression Analysis (LTEA) Assay for Forkhead box O1 (FOXO1) using HepaRG (AID 2283456). An outline of the steps: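 Differentiated HepaRG cells, in serum-free induction medium with 0.5% DMSO, exposed 48 h in duplicate to 8-point half-log series from 100 uM. FOXO1 mRNA measured by TaqMan qRT-PCR, normalized to ACTB, GAPDH, POLR2A; bidirectional fit versus DMSO.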

Read-out in assay [3]: Forkhead box O3 (FOXO3), FOXO3 (gene 2309)
Description: LTEA_HepaRG_FOXO3: Life Technologies and Expression Analysis (LTEA) Assay for Forkhead box O3 (FOXO3) using HepaRG (AID 2283459). The method in brief:
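Differentiated human HepaRG cells, 48 h post-plating, exposed in duplicate for 48 h in serum-free induction medium; 8-point half-log series from 100 uM in 0.5% DMSO. FOXO3 mRNA by TaqMan qRT-PCR, normalized to ACTB/GAPDH/POLR2A; bidirectional fit versus DMSO.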

Read-out in assay [4]: ABC Transporter (ABCB1), ABCB1 (gene 5243)
Description: LTEA_HepaRG_ABCB1: Life Technologies and Expression Analysis (LTEA) Assay for ABC Transporter (ABCB1) using HepaRG (AID 2283460). An outline of the steps:
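HepaRG cells exposed in duplicate for 48 h in serum-free induction medium to eight half-log concentrations up to 100 uM in 0.5% DMSO. ABCB1 mRNA quantified by qRT-PCR, normalised to ACTB, GAPDH and POLR2A; fitted bidirectionally versus DMSO.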

Read-out in assay [5]: growth arrest and DNA damage 45 (GADD45B), GADD45B (gene 4616)
Description: LTEA_HepaRG_GADD45B: Life Technologies and Expression Analysis (LTEA) Assay for growth arrest and DNA damage 45 (GADD45B) using HepaRG (AID 2283461). An outline of the steps:
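Transcript level quantified by Fluidigm TaqMan qRT-PCR with three housekeeping genes for normalization, analyzed for up- or down-regulation against 0.5% DMSO. HepaRG cultures dosed 48 h at eight half-log concentrations up to 100 uM, duplicates.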

Read-out in assay [6]: ABC Transporter (ABCC3), ABCC3 (gene 8714)
Description: LTEA_HepaRG_ABCC3: Life Technologies and Expression Analysis (LTEA) Assay for ABC Transporter (ABCC3) using HepaRG (AID 2283462). The method in brief: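 Transcript level by TaqMan qRT-PCR, normalised to three housekeeping genes, fitted in both directions relative to vehicle. Chemicals tested in duplicate at eight half-log concentrations up to 100 uM for 48 h on HepaRG cells (0.5% DMSO).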

Read-out in assay [7]: ABC Transporter (ABCB11), ABCB11 (gene 8647)
Description: LTEA_HepaRG_ABCB11: Life Technologies and Expression Analysis (LTEA) Assay for ABC Transporter (ABCB11) using HepaRG (AID 2283463). The method in brief:
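Differentiated human HepaRG cells in serum-free induction medium, dosed in duplicate for 48 h. Eight-point half-log series from 100 uM in 0.5% DMSO; ABCB11 mRNA by qRT-PCR, normalized to ACTB, GAPDH, POLR2A, fitted bidirectionally versus DMSO.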

Read-out in assay [8]: Broad substrate specificity ATP-binding cassette transporter ABCG2 (Homo sapiens) (UniProt Q9UNQ0)
Description: LTEA_HepaRG_ABCG2: Life Technologies and Expression Analysis (LTEA) Assay for ABC Transporter (ABCG2) using HepaRG (AID 2283465). The method in brief:
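Differentiated HepaRG cells were exposed for 48 h in serum-free induction medium to 8 half-log concentrations, top 100 uM, in 0.5% DMSO. ABCG2 mRNA was measured by qRT-PCR, normalized to ACTB, GAPDH and POLR2A, with bidirectional fitting versus DMSO.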

Read-out in assay [9]: ATP-citrate lyase (ACLY), ACLY (gene 47)
Description: LTEA_HepaRG_ACLY: Life Technologies and Expression Analysis (LTEA) Assay for ATP-citrate lyase (ACLY) using HepaRG (AID 2283466). The method in brief:
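Differentiated HepaRG cells exposed 48 h in serum-free induction medium to eight half-log concentrations up to 100 uM in 0.5% DMSO, duplicates. Transcript measured by Fluidigm TaqMan qRT-PCR, normalized to ACTB, GAPDH, POLR2A; bidirectional fit versus DMSO.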

Read-out in assay [10]: Peroxisomal acyl-coenzyme A oxidase 1 (ACOX1) gene, ACOX1 (gene 51)
Description: LTEA_HepaRG_ACOX1: Life Technologies and Expression Analysis (LTEA) Assay for Peroxisomal acyl-coenzyme A oxidase 1 (ACOX1) gene using HepaRG (AID 2283467). The method in brief: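 HepaRG cells, plated 48 h then switched to serum-free induction medium, were exposed in duplicate for 48 h to 8-point half-log concentrations up to 100 uM in 0.5% DMSO. ACOX1 mRNA was measured by qRT-PCR, normalized to ACTB/GAPDH/POLR2A, and fitted bidirectionally versus DMSO.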

Read-out in assay [11]: Alkaline Phosphatase, Placental (ALPP) gene, ALPP (gene 250)
Description: LTEA_HepaRG_ALPP: Life Technologies and Expression Analysis (LTEA) Assay for Alkaline Phosphatase, Placental (ALPP) gene using HepaRG (AID 2283468). An outline of the steps: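 ALPP transcript level, measured by qRT-PCR and normalized to three housekeeping genes (ACTB, GAPDH, POLR2A), after 48 h dosing of differentiated HepaRG in serum-free induction medium. Top concentration 100 uM with half-log dilutions (8 points, 0.5% DMSO, duplicates); bidirectional fitting relative to DMSO.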

Read-out in assay [12]: Bcl-2 (BAD) gene, BAD (gene 572)
Description: LTEA_HepaRG_BAD: Life Technologies and Expression Analysis (LTEA) Assay for Bcl-2 (BAD) gene using HepaRG (AID 2283469). The method in brief:
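Differentiated HepaRG cells were exposed in duplicate in 0.5% DMSO for 48 h to eight-point half-log concentrations up to 100 uM. BAD mRNA was measured by Fluidigm TaqMan qRT-PCR, normalized to ACTB, GAPDH and POLR2A, and fitted bidirectionally against DMSO.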

Read-out in assay [13]: Bcl-2 (BAX) gene, BAX (gene 581)
Description: LTEA_HepaRG_BAX: Life Technologies and Expression Analysis (LTEA) Assay for Bcl-2 (BAX) gene using HepaRG (AID 2283470). An outline of the steps:
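Differentiated HepaRG cells exposed 48 h in serum-free induction medium, eight half-log concentrations from 100 uM, in duplicate, 0.5% DMSO vehicle. BAX mRNA by TaqMan qRT-PCR, normalised to ACTB, GAPDH and POLR2A.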

Read-out in assay [14]: adenosine kinase (ADK) gene, ADK (gene 132)
Description: LTEA_HepaRG_ADK: Life Technologies and Expression Analysis (LTEA) Assay for adenosine kinase (ADK) gene using HepaRG (AID 2283471). The method in brief:
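ADK expression quantified by qRT-PCR, normalised to three housekeeping genes, after 48 h exposure of HepaRG cells to eight concentrations (top 100 uM, half-log steps, duplicate, 0.5% DMSO). Up- or down-regulation fitted relative to vehicle.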

Read-out in assay [15]: Alpha-fetoprotein (AFP) gene, AFP (gene 174)
Description: LTEA_HepaRG_AFP: Life Technologies and Expression Analysis (LTEA) Assay for Alpha-fetoprotein (AFP) gene using HepaRG (AID 2283472). An outline of the steps:
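Differentiated human HepaRG cells exposed 48 h in serum-free induction medium, 8-point half-log series from 100 uM in 0.5% DMSO, duplicate. AFP mRNA by qRT-PCR, normalized to ACTB, GAPDH, POLR2A; bidirectional fit vs DMSO.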

Read-out in a further assay: BCL2L11 (gene 10018)
Description: LTEA_HepaRG_BCL2L11: Life Technologies and Expression Analysis (LTEA) Assay for Bcl-2 (BCL2L11) gene using HepaRG (AID 2283473). The method in brief: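 BCL2L11 transcript levels are measured by Fluidigm qRT-PCR, normalized to three housekeeping genes. HepaRG cultures were plated 48 h, then treated 48 h with test chemical (top 100 uM, half-log, 0.5% DMSO vehicle); curves were fitted bidirectionally against DMSO.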

Read-out in assay [16]: Apolipoprotein A-V (APOA5) gene, APOA5 (gene 116519)
Description: LTEA_HepaRG_APOA5: Life Technologies and Expression Analysis (LTEA) Assay for Apolipoprotein A-V (APOA5) gene using HepaRG (AID 2283474). The method in brief: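 APOA5 transcript levels were quantified by qRT-PCR, normalized to three housekeeping genes, after 48 h chemical treatment of HepaRG cells (8 points, 100 uM maximum, half-log steps, 0.5% DMSO). Curves fitted in both directions against vehicle.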

Read-out in assay [17]: growth arrest and DNA damage 45 (GADD45A), GADD45A (gene 1647)
Description: LTEA_HepaRG_GADD45A: Life Technologies and Expression Analysis (LTEA) Assay for growth arrest and DNA damage 45 (GADD45A) using HepaRG (AID 2283458). The method in brief: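 Differentiated HepaRG cells exposed 48 h in serum-free induction medium to 8 concentrations, top 100 uM in half-log steps, 0.5% DMSO. GADD45A mRNA quantified by qRT-PCR, normalized to ACTB, GAPDH and POLR2A; bidirectional fit versus DMSO.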

Read-out in assay [18]: ABC Transporter (ABCC2), ABCC2 (gene 1244)
Description: LTEA_HepaRG_ABCC2: Life Technologies and Expression Analysis (LTEA) Assay for ABC Transporter (ABCC2) using HepaRG (AID 2283464). The method in brief:
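Endpoint is ABCC2 transcript level from qRT-PCR, normalized to three housekeeping genes and fitted bidirectionally relative to DMSO. Human HepaRG cells received test chemical for 48 h at up to 100 uM (8 points, half-log steps, 0.5% DMSO), duplicate wells.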

Sequence of Broad substrate specificity ATP-binding cassette transporter ABCG2 (Homo sapiens) (Q9UNQ0 whole entry, looked up): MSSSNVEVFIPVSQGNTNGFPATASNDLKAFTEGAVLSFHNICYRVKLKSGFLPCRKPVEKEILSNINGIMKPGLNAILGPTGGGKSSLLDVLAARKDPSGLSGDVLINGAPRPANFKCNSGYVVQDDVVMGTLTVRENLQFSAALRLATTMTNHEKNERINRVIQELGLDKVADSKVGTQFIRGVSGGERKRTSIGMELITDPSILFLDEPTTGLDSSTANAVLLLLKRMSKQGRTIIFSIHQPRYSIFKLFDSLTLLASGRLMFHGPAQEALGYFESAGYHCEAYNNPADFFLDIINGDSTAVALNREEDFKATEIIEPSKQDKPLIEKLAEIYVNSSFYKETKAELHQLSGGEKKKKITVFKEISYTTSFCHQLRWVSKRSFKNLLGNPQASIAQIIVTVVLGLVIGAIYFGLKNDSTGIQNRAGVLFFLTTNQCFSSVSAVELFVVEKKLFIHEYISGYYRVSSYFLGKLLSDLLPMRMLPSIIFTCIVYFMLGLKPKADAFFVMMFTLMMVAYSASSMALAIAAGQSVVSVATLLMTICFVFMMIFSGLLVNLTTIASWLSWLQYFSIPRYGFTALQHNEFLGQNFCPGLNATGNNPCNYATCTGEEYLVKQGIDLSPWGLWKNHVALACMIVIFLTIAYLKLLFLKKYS

For `Cc1ncc(CO)c(CO)c1O`, the compound was classed as inactive in assay [1], in [2], in assay [3], in [4], in [5] and in [6]. Moreover, the compound was classed as inactive in [7], in assay [8], in assay [9], in [10], in assay [11] and in assay [12]. Also, the compound was classed as inactive (in assay [13]; in assay [14]; in assay [15]; with BCL2L11 (gene 10018); in [16]).
With `CCCCCCCCCCCO`, the outcome in assay [1], in [2], in [17], in assay [3], in [4] and in assay [5] was inactive. In addition, the compound was classed as inactive in assay [6], in assay [7], in assay [18], in [9], in assay [10] and in [11]. In addition, the compound was called inactive (in [12]; in assay [13]; in assay [15]; in the assay with BCL2L11 (gene 10018); in [16]).
Take `CN(C)C(=O)C1(N2CCCCC2)CCN(CC[C@@]2(c3ccc(Cl)c(Cl)c3)CN(C(=O)c3ccccc3)CCO2)CC1`: the half-maximal activity concentration (AC50) in assay [1] is 61.9 µM (active); in [2], 47.2 µM (active); in assay [4] it was 23.4 µM (active); in assay [5] it was 29 µM (active); in assay [6], 79.4 µM (active); in [7], 26 µM (active). Besides, the AC50 is 23.7 µM (active) in [18]; 47.2 µM (active) in assay [9]; 88.1 µM (active) in assay [10]; 14.9 µM (active) in [11]; 27.1 µM (active) in assay [13]; 86.8 µM (active) in the assay with BCL2L11 (gene 10018). Further, the result in [17], in assay [3], in assay [12], in assay [15] and in [16] was inactive.

One may read the AC50 as the concentration giving half of the maximal activity seen.
